Source: PubChem BioAssay
An excerpt weighted towards active compounds, which were near 2.8% of everything screened.
Platelet DG rel: inhibitors of platelet dense granule secretion, primary screen, cell-based, MLPCN, human platelets | human platelet-rich plasma, SFLLRN dense granule ATP release, luminescence | 300,000 compounds, 0.22% hits | inhibition, %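 (compounds screened at 7.5 µM in platelet-rich plasma)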 | AID 1663, 2009;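 active = mean replicate score, as percent of positive control, at or above 50; inconclusive = mean below 50 but at least one replicate at or above 50; inactive = mean and every replicate below 50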
pCIP destab: p/CIP-EGFP fusion destabilizers, primary screen, fluorescence, F442A cells; decrease of EGFP signal, % at 10 µM; AID 1984, 2009; 290,000 compounds, 0.01% hits; 16 h;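 active = EGFP signal decrease of at least 30% at 10 µM or well 3 SD below plate mean, unless failing retest; inactive = the rest, including hits failing retest or dose response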
HIF activator: HIF pathway transcriptional activators, primary screen, cell-based, U2OS HRE-luciferase, luminescence; U2OS HRE-luciferase reporter; normalized: DMSO 0%, desferrioxamine 100%; activation, % at 7.5 µM (by protocol); 300,000 compounds, 0.32% hits; AID 1910, 2009;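 active = mean activation of at least 10% of the iron chelator positive control signal, with at least half of replicates also reaching 10%; inconclusive = mean and replicate majority disagree about reaching 10%; inactive = mean and most replicates under 10%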
PolyA inhibitor: polyadenylation inhibitors in yeast reporter cells, primary screen, luminescence, S. cerevisiae. S. cerevisiae SKY197-pL101 polyadenylation reporter, beta-gal luminescence; efflux-impaired pdr1/pdr3 knockout yeast; score 100 = 6 SD above DMSO. AID 1875, 2009. activity score, % at 12 µM. 300,000 compounds, 0.02% hits;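 active = lowest replicate activity score at least 50, where 100 means six control SD above control mean; inconclusive = lowest score under 50 but half or more replicates reach 50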;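 note: yeast exposed to compound for 9 h at 30 °C; higher score means more reporter readthrough which indicates perturbed polyadenylation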
AHR activator: AHR activators, primary screen, cell-based, luminescence, luciferase reporter, human; Aryl hydrocarbon receptor (Homo sapiens), P35869; AHR-responsive luciferase reporter cells; activation, % at 5 µM; 320,000 compounds, 2.5% hits; AID 2796, 2010; in the data active = activation above about 47%;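 note: 0% = vehicle wells and 100% = reference agonist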
Starred values were filed as active, the others as inactive; ? = inconclusive; nt = not tested or not shown.

SMILES	Platelet DG rel	pCIP destab	HIF activator	PolyA inhibitor	AHR activator
O=C(N/N=C/c1cc2c3c(c1O)CCCN3CCC2)c1ccccc1O	-2.3	-5.9	55.2*	15.0	nt
CC1CCc2c(sc3nc(CSc4ncn[nH]4)[nH]c(=O)c23)C1 (stereo unspecified)	-3.3	-16.8	-2.3	-10.4	-5.5
O=C(Nc1cccc(NC(=O)c2cccnc2Cl)c1)c1ccco1	112.4*	-11.9	0.6	-6.4	2.1
O=C(NNC(=S)NCc1ccccc1)c1ccccc1OC(F)F	21.2	-7.4	-0.8	2.5	2.3
CC(OC(=O)Cn1[nH]c(=O)c2ccccc2c1=O)C(=O)Nc1ccccc1[N+](=O)[O-] (stereo unspecified)	nt	nt	-1.1	-1.9	2.2
CC1CCCN(C(=O)COC(=O)Cn2cnc3ccccc32)C1 (stereo unspecified)	nt	nt	nt	nt	11.0
CCNC(=O)NC(=O)C(C)Oc1ccc(Br)cc1Br (stereo unspecified)	4.6	-4.3	1.0	-24.3	1.1
COc1ccc(CCN(Cc2cc3cccc(C)c3n3nnnc23)C(=O)c2ccncc2)cc1OC	5.4	-5.3	0.0	-1.4	1.8
O=C(COC(=O)/C=C/c1cccs1)NC(c1ccccc1)c1ccccc1	-0.9	-2.5	-1.6	150.0*	0.0
CC(=O)c1cccc(NC(=O)c2ccc(N(C)S(=O)(=O)c3ccc(C)cc3)cc2)c1	-24.6	-9.3	0.3	12.4	47.9*
Cc1ccc(NC(=O)CSc2nc3c(c(=O)[nH]2)CCC3)c(C)c1	-0.7	2.2	0.4	-8.2	3.0
O=C(Cn1cnc2ccccc2c1=O)c1ccc2c(c1)OCCO2	1.1	-6.3	1.6	6.6	8.7
COc1cccc(NC(=O)/C=C/c2ccccc2[N+](=O)[O-])c1	4.7	-13.5	3.7	-7.9	44.8
O=C(c1cccn2c(=O)c3cc(Cl)ccc3nc12)N1CCN(Cc2ccc3c(c2)OCO3)CC1	0.4	10.0	0.4	2.1	70.2*
COc1ccc(CC(=O)N/N=C/c2c(C)n(C)c3ccccc23)cc1OC	6.0	-4.9	2.1	-11.0	47.9*
COc1cc2c(cc1OC)-c1cc(Nc3ccc(N(C)C)cc3)nc(=O)n1CC2	75.9*	-15.4	0.6	-5.0	10.4
Cc1ccc(S(=O)(=O)Nc2cc3c(C(=O)Nc4ccccc4)c(C)oc3c3ccccc23)cc1	10.6	-5.8	2.2	-2.8	63.8*
OC(COc1ccc2ccccc2c1Br)Cn1ccnc1 (stereo unspecified)	?	5.9	0.8	10.2	70.0*
C/C(=N\OC(=O)NC(C)C)c1sc(-c2ccccc2)nc1C	15.4	13.3	5.2	6.5	-8.8
CCOCC(=O)Nc1c(C(=O)OCC)oc2ccccc12	3.1	-13.8	-0.1	-2.4	68.2*
CN(C(=O)COC(=O)C1COc2ccccc2O1)C1(C#N)CCCCC1 (stereo unspecified)	nt	nt	nt	nt	1.6
COc1ccc2ccccc2c1/C=N/NC(=S)Nc1cc(S(=O)(=O)N2CCOCC2)ccc1N1CCOCC1	-14.3	-3.7	1.1	-7.3	15.1
Cc1ccc(O)c(N=NC2=C(O)CC(C)(C)CC2=O)c1	24.2	-10.2	5.7	-30.0	37.9
Cn1cccc1C(=O)N/N=C/c1c(Cl)cccc1Cl	8.9	4.3	3.4	-10.6	7.0
CSCCC(NS(=O)(=O)c1ccc(C)cc1)C(=O)NC1CCCCCC1 (stereo unspecified)	18.0	nt	1.1	0.4	2.5
SMILES	Platelet DG rel	pCIP destab	HIF activator	PolyA inhibitor	AHR activator
COC(=O)Cn1cnc2c(cnn2-c2ccc(C)cc2)c1=O	0.9	1.9	-11.8	23.6	8.3
COc1cc(SC)ccc1C(=O)NCCCn1ccnc1	0.9	-1.5	-0.3	-8.1	58.8*
CC(C)CCN1C(=O)c2ccc(C(=O)Nc3ccc(Br)cc3C(=O)O)cc2C1=O	-0.7	7.0	-1.0	-0.2	0.5
Cc1ccc2nc(SCC(=O)Nc3cccc([N+](=O)[O-])c3)[nH]c2c1	7.3	2.1	-0.3	-7.8	89.3*
O=C(O)c1ccc(/C=N/NC(=O)c2cc(-c3ccc4c5c(cccc35)CC4)n[nH]2)cc1	-0.2	1.9	0.8	18.6	77.9*
O=C(O)CC/C(=N\Nc1ccc(Cl)cc1)c1cccs1	2.4	-9.7	-0.5	9.4	61.2*
Cn1c(=O)cc(SCC(=O)Nc2ccccn2)c2ccccc21	-2.8	-46.2	-0.9	5.7	62.2*
Nc1cn(C2OC(CO)C(O)C2O)c(=O)[nH]c1=O (stereo unspecified)	-0.4	-4.5	-0.3	13.1	nt
Cc1c(C)n2c(SCC(=O)Nc3cccc4ccccc34)nnc2[nH]c1=O	8.1	nt	-0.2	-20.4	0.0
